Consider 12 compounds from PubChem BioAssay.

Assay [1] in a line: growth inhibition of DIPG glioma cells, dose response, cell-based, SU-DIPG-XIII, MIPE5.0, CellTiter-Glo, qHTS (AID 1347064; cut-off not given, nearly all actives have AC50 up to about 23 µM;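 on AC50: cells exposed to compound for 48 hours before the viability read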). The settings on record: SU-DIPG-XIII viability, CellTiter-Glo ATP luminescence.
Assay [2] can be described thus: JHH-DIPG-1 glioma cell viability, MIPE5.0 library, CellTiter-Glo luminescence, qHTS (AID 1347067; cut-off not given, nearly all actives have AC50 up to about 26 µM;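 further: cells exposed to compound for 48 hours before readout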). The settings on record: JHH-DIPG-1 glioma viability, CellTiter-Glo ATP luminescence.
Assay [3] concerns the target NAD(+) hydrolase SARM1 (Homo sapiens) (UniProt Q6SZW1). The assay can be described thus: SARM1 TIR NADase inhibitors, cell lysate, NAD-Glo luminescence (AID 1508614;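 active means compound whose remaining NAD level is above about 45 nM, limit read from the data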;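 further: higher remaining NAD means stronger inhibition of SARM1 NADase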). As to conditions: SAM-TIR HEK293T lysate NADase, at 1 µM, hits give high values.
Assay [4] in a line: circadian clock period modulators, cell-based, LOPAC library, luminescence reporter (AID 2774).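 Further: values are relative to mean of DMSO wells on each plate.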 As to conditions: circadian reporter cells, at 7 µM, actives lie on both sides.
Assay [5] has as its system Hepatitis C virus NS3 helicase. The assay can be described thus: HCV NS3 helicase inhibitors, primary screen, biochemical, fluorescence polarization, LOPAC1280 library (AID 687035; in the data active means inhibition above about 37%). As to conditions: Purified HCV NS3 helicase, Cy5-dT15 ssDNA binding fluorescence polarization; hits give high values; concentration not given here. Background: Fluorescence polarisation rises when a labelled molecule tumbles more slowly, as on binding a larger partner.

Assay [6] in a line: Cy5 fluorescence quenching or enhancement artefacts, artefact control for HCV NS3 helicase inhibitor project, biochemical, LOPAC1280 (AID 687037). As to conditions: Cy5-DNA-NS3h complex fluorescence interference counterscreen.
The nature of assay [7]: phospholipid biosynthesis inhibitors in animal cells, primary screen, cell-based, LOPAC library, screen 4 (AID 1347384). As to conditions: phospholipid biosynthesis inhibition screen, at 10 µM.
Assay [8] in a line: hESC survival regulators, cell-based (AID 493140).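 Further: cells exposed to compounds for four days before counting.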 As to conditions: human embryonic stem cell survival screen; hits give high values.
Assay [9] can be described thus: growth inhibition of DIPG glioma cells, dose response, cell-based, SU-DIPG-IV, MIPE4.0, CellTiter-Glo, qHTS (AID 1347063; cut-off not given, nearly all actives have AC50 up to about 30 µM;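 further: compound exposure lasted 48 hours before the viability readout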). The settings on record: SU-DIPG-IV viability, CellTiter-Glo ATP luminescence.

Results filed as inconclusive are left out. Calls of active or inactive are those of the source. Unless noted, how the calls were made is not given here.

For orientation: AC50 means the midpoint of the concentration-response curve, whichever way the signal moves. In general, inhibition refers to the relative decrease from the control value, in per cent.

NAD(+) hydrolase SARM1 (Homo sapiens), sequence (Q6SZW1 whole entry, looked up): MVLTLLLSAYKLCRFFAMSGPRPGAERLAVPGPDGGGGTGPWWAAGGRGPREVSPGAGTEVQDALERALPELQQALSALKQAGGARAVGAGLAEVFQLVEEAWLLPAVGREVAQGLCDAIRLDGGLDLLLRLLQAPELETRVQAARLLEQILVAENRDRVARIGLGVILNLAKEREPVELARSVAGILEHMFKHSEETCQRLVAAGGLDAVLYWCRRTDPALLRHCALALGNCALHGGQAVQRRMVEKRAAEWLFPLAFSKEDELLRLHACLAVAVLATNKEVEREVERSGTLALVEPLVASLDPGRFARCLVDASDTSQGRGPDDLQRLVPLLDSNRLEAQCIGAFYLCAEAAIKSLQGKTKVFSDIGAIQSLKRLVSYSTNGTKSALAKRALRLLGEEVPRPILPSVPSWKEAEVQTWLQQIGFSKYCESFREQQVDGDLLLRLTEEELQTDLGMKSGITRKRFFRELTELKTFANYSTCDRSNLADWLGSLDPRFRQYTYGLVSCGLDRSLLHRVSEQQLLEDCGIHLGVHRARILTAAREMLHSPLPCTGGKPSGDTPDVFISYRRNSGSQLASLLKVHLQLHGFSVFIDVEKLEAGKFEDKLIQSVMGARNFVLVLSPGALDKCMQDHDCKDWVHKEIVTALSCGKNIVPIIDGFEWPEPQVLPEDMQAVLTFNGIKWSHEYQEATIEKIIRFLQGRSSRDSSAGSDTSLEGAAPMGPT

As to `CC[C@]1(O)C[C@H]2CN(CCc3c([nH]c4ccccc34)[C@@](C(=O)OC)(c3cc4c(cc3OC)N(C=O)[C@H]3[C@@](O)(C(=O)OC)[C@H](OC(C)=O)[C@]5(CC)C=CCN6CC[C@]43[C@@H]65)C2)C1`, the AC50 is 332 nM (active) in [1] and 29.5 nM (active) in assay [2]. In addition, the remaining NAD in [3] is 10 nM (inactive).

With `FC(F)(F)c1ccccc1-n1ccnc1`, the period change in assay [4] is -0.115 h (inactive). Besides, in assay [5], the inhibition is 0% (inactive). For the same compound, in assay [6], the fluorescence ratio (interference) was 1 (inactive). The call in assay [7] was inactive.

In the case of `Cc1cc(C)c(/C=C2\C(=O)Nc3ccccc32)[nH]1`, in assay [4], the period change was 0.375 h (inactive). Moreover, the inhibition in [5] was 6% (inactive). Besides, the fluorescence ratio (interference) in assay [6] is 1 (inactive). Further, the result in [1], in [2] and in assay [7] was inactive.

On to `COc1ccc2c(c1OC)C(=O)O[C@@H]2[C@H]1c2c(cc3c(c2OC)OCO3)CCN1C`, for which the period change in [4] is -0.03 h (inactive). Also, the survival in [8] is 2.92 (inactive). The inhibition in assay [5] is -2% (inactive). Also, the fluorescence ratio (interference) in assay [6] is 1 (inactive). For the same compound, the outcome in assay [7] was inactive. Besides, the remaining NAD in assay [3] is 10 nM (inactive).

`CCN1CCC[C@H]1CNC(=O)c1c(OC)ccc(Br)c1OC`: the survival in [8] is 12.3 (inactive).

With `C1COC(NC(C2CC2)C2CC2)=N1`, the period change in assay [4] was 0.03 h (inactive). The survival in assay [8] is 19 (inactive). In assay [5], the inhibition was 0% (inactive). In addition, the fluorescence ratio (interference) in [6] was 1 (inactive). Besides, the compound was called inactive in assay [1], in assay [2] and in assay [7].

With `CCOC(=O)c1cnc2c(cnn2CC)c1NN=C(C)C`, in [4], the period change was 0.065 h (inactive). Further, the inhibition in [5] was -2% (inactive). For the same compound, the fluorescence ratio (interference) in [6] is 1 (inactive). Also, the compound was classed as inactive in [7].

As to `c1cc(CN2CCCCC2)cc(OCCCNc2nc3ccccc3s2)c1`, in assay [4], the period change was -0.085 h (inactive). Further, the inhibition in assay [5] was -2% (inactive). In assay [6], the fluorescence ratio (interference) was 1 (inactive). Moreover, the compound was classed as inactive in [7].

In the case of `CN1CCC[C@@H]1Cc1c[nH]c2ccc(CCS(=O)(=O)c3ccccc3)cc12`, the outcome in [7] was inactive. Moreover, the remaining NAD in assay [3] was 10 nM (inactive).

Take `CC[N+](CC)(CC)CCOc1ccc(/C=C/c2ccccc2)cc1`: in assay [5], the inhibition was -3% (inactive). In addition, the fluorescence ratio (interference) in assay [6] was 1 (inactive). Moreover, the result in assay [7] was inactive.

On to `COCCOC(=O)C1=C(C)NC(C)=C(C(=O)OC/C=C/c2ccccc2)C1c1cccc([N+](=O)[O-])c1` (stereo not given), for which the inhibition in assay [5] was -1% (inactive). Further, in [6], the fluorescence ratio (interference) is 1 (inactive). Moreover, in assay [7], the compound was classed as active.

`CC#C[C@]1(O)CC[C@H]2[C@@H]3CCC4=CC(=O)CCC4=C3[C@@H](c3ccc(N(C)C)cc3)C[C@@]21C`: the period change in assay [4] was 0.39 h (inactive). In addition, the survival in [8] was 27.7 (inactive). Moreover, the inhibition in assay [5] is -1% (inactive). Further, the fluorescence ratio (interference) in assay [6] was 0.9 (inactive). Moreover, the half-maximal activity concentration (AC50) in [9] was 418 nM (active). In assay [7], the compound was called inactive. Besides, in assay [3], the remaining NAD was 10 nM (inactive).
